Experiment [1] can be described thus: inhibitors of TNFa-induced NFkB p65 translocation, primary screen, imaging, HUVEC, MLSMR starter and 10KST1 sets (AID 438;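 active means inhibition above 20% together with a positive visual image hit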;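 further: compound added about 3h40 before a 20 min TNFalpha stimulation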;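 on inhibition: signal is the nuclear over cytoplasmic p65 intensity ratio per well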). Conditions: HUVEC TNFa-induced p65 nuclear translocation; cell count: measured here: nuclei count (cytotoxicity indicator), at 2.08 µM; inhibition: at 2 µM, stronger effect = higher value, 0% TNFa-plus-vehicle, 100% no-TNFa wells.
The nature of experiment [2]: inhibitors of mutant huntingtin aggregation, primary screen, imaging, exon1htt(103Q)mCFP cells, high-content imaging (AID 483;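 active means visual image review flags a hit and inhibition of aggregation exceeds 20%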;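 further: compound exposure lasted 3 days before fixation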;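 on nuclei count: percent of the per-plate median nuclei count of sample wells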). Conditions: exon1htt(103Q)mCFP cell line, aggregate imaging, at 2 µM; inhibition of aggregation: stronger effect = higher value; nuclei count: measured here: cell count, toxicity.
A short description of experiment [3]: inhibitors of E-selectin induction by TNFa, primary screen, imaging, HUVEC, immunofluorescence, MLSMR starter and 10KST1 sets (AID 487;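 active means visually confirmed hit in the image check and inhibition above 20%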;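 on inhibition: signal is fraction of cell area covered by stained E-selectin grains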;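 on nuclei count: 100% = median nuclei count of all wells on the same plate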). Particulars: HUVEC TNFalpha-induced E-selectin immunofluorescence imaging, at 2 µM; inhibition: stronger effect = higher value; nuclei count: measured here: cell number, toxicity.
In experiment [4] the target is Voltage-gated potassium channel subunit beta-2 (Rattus norvegicus) (UniProt P62483). Kind of experiment: KvBeta enzyme negative modulators, primary screen, biochemical, NADPH fluorescence (AID 622).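 Further: slope of raw intensity against log time taken from 70 to 1610 s.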 Conditions: recombinant KvBeta, 4-cyanobenzaldehyde reduction, at 10 µM, stronger effect = higher value.
The target is the same in experiment [5]. Kind of experiment: KvBeta positive modulators, primary screen, biochemical, NADPH fluorescence (AID 623;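 active means NADPH fluorescence slope more negative than the mean of all samples by about 3 SD, 99.7% confidence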;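 further: fluorescence intensity change per second fitted from 20 to 320 s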). Conditions: Recombinant KvBeta, NADPH fluorescence decrease slope, 10 min; at 10 µM; stronger effect = lower value.
Experiment [6] has as its target Alpha-2C adrenergic receptor (Homo sapiens) (UniProt P18825). Kind of experiment: modulators of alpha2C/GIRK thallium flux, primary screen, cell-based, HEK293 alpha2C/GIRK1/2 (AID 624;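 active means fluorescence slope after compound addition differing from the mean of all screened samples at 99.7% confidence, in either direction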;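 further: slope of fluorescence ratio to pre-addition baseline per second over 15 to 24 s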). Particulars: thallium flux BTC fluorescence, at 10 µM, actives lie on both sides.
Experiment [7] is described as follows: inhibitors of Sendai virus-induced IRF3 signaling, primary screen, TLR/RLR signaling modifier project, cell-based, Sendai virus stimulus, luciferase, 10K MLSCN set (AID 602276;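 active means inhibition at or above 50% at 10 µM; inactive means inhibition below 50%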;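 further: firefly luciferase from ISG56 promoter only with Renilla not read in this screen; 0% = Sendai virus plus DMSO and 100% = medium plus DMSO without virus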). Conditions: HEK293 RL24 IRF3 luciferase reporter, at 10 µM, stronger effect = higher value. Background: A reporter such as luciferase makes a cellular process visible.
Experiment [8] can be described thus: inhibitors of poly I:C-induced TLR3 signaling, primary screen, cell-based, poly I:C stimulus, luciferase, 10K MLSCN set (AID 602277;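 active means inhibition of the reporter signal at or above 50%; inactive means inhibition below 50%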). Particulars: HEK293-TLR3 RL24 IRF3 luciferase reporter, at 10 µM, stronger effect = higher value.

SMILES strings stand for the structures. Active and inactive are the calls of the source.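 How the source made its calls, unless noted: active means fluorescence slope higher than the sample average by over 3 SD (cut at about -0.22 in these data, passing the limit was not always enough); inactive means the rest.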

A word on the inhibition: it is the drop in the measured response relative to a control, in per cent.

Alpha-2C adrenergic receptor (Homo sapiens), sequence (P18825 whole entry, looked up): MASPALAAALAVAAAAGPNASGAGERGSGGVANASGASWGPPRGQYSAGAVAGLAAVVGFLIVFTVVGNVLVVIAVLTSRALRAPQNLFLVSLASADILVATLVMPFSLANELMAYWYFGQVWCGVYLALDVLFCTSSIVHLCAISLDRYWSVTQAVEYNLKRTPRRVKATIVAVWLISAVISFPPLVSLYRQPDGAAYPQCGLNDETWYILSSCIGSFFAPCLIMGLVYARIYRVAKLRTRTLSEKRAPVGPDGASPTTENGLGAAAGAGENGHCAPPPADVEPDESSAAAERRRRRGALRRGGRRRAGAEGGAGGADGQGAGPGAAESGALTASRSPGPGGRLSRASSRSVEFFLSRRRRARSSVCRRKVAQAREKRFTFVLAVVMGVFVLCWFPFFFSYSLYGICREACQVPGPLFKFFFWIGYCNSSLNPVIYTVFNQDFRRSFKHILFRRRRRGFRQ
Voltage-gated potassium channel subunit beta-2 (Rattus norvegicus), sequence (P62483 whole entry, looked up): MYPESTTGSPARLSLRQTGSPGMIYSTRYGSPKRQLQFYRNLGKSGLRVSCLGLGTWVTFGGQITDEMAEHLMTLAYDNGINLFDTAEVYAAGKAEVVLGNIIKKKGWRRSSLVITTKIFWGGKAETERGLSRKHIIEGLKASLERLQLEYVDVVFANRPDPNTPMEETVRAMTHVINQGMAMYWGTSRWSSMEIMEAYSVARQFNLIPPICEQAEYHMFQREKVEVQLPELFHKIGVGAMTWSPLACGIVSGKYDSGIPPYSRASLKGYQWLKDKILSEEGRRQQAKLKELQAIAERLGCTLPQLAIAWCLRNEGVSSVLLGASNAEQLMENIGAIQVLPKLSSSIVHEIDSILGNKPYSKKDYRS

On to `COCCn1cc(C(=O)c2ccccc2OCC(=O)Nc2cc(C)on2)cc(C#N)c1=O`, for which the cell count in experiment [1] was found to be 455. Further, the inhibition in experiment [1] is 5.8% (inactive); in experiment [3], -7% (inactive); in experiment [7], 9.82% (inactive); in experiment [8] it was 15.9% (inactive). The inhibition of aggregation in experiment [2] was -23.9% (inactive). Also, the nuclei count in experiment [2] was 77.9%; in experiment [3], 97.9%. Further, the fluorescence slope in experiment [4] is -0.368 (inactive). For the same compound, the NADPH fluorescence slope in experiment [5] is 6.2e-06 (inactive). Moreover, the slope in experiment [6] is 0.00464 (inactive).

`O=C(c1csc2ccccc12)N1CCCCCC1`: the cell count in experiment [1] turned out to be 359. Moreover, the inhibition in experiment [1] is 5.6% (inactive); in experiment [3], -16.8% (inactive); in experiment [7] it was 7.71% (inactive); in experiment [8], 5.9% (inactive). Besides, in experiment [2], the inhibition of aggregation is 13.8% (inactive). Moreover, the nuclei count in experiment [2] was determined as 100%; in experiment [3], 106%. For the same compound, in experiment [4], the fluorescence slope is -0.512 (inactive). In experiment [5], the NADPH fluorescence slope is 8.9e-06 (inactive). Also, in experiment [6], the slope was 0.0038 (inactive).

In the case of `Cc1c(NS(=O)(=O)c2ccc3c(c2)n(C)c(=O)n3C)c(=O)n(-c2ccccc2)n1C`, the cell count in experiment [1] was 582. The inhibition was 2.7% (inactive) in experiment [1], 28% (inactive) in experiment [3], 15.8% (inactive) in experiment [7] and 13.4% (inactive) in experiment [8]. Also, in experiment [2], the inhibition of aggregation was -2% (inactive). Also, the values for the nuclei count in experiment [2] and in experiment [3] were 99.2% and 93%, respectively. Also, in experiment [4], the fluorescence slope is -0.616 (inactive). Besides, the NADPH fluorescence slope in experiment [5] was 1.5e-05 (inactive). The slope in experiment [6] was 0.00372 (inactive).

With `O=c1oc2c3c4c(cc2cc1-c1nc2ccccc2[nH]1)CCCN4CCC3`, in experiment [1], the cell count stood at 451. In addition, the inhibition was 5.9% (inactive) in experiment [1], -25.7% (inactive) in experiment [3], -24.1% (inactive) in experiment [7] and -107% (inactive) in experiment [8]. For the same compound, the inhibition of aggregation in experiment [2] was 94.7% [may fluoresce] (active). Moreover, the nuclei count in experiment [2] was 112%; in experiment [3], 121%. Besides, the fluorescence slope in experiment [4] was -0.308 (inactive). For the same compound, in experiment [5], the NADPH fluorescence slope was 1.6e-05 (inactive). Further, in experiment [6], the slope was 0.00239 (inactive).

As to `Cc1ccc(C)c2[nH]c(=O)c(CCNC(=O)c3ccc(Br)o3)cc12`, in experiment [1], the cell count turned out to be 327. The inhibition is -9.8% (inactive) in experiment [1], 23.8% (inactive) in experiment [3], -1.8% (inactive) in experiment [7] and -1.41% (inactive) in experiment [8]. Besides, in experiment [2], the inhibition of aggregation was 14.1% (inactive). The values for the nuclei count in experiment [2] and in experiment [3] were 87% and 97.7%, respectively. Further, in experiment [4], the fluorescence slope is -0.481 (inactive). Further, the NADPH fluorescence slope in experiment [5] was -0.000268 (inactive). Further, in experiment [6], the slope was 0.00492 (inactive).

Turning to `COc1ccccc1CC(NC(C)=O)C(=O)NC1CCN(c2nnnn2-c2ccccc2)CC1` (centres undefined), the cell count in experiment [1] is 761. Moreover, the inhibition in experiment [1] is -5.5% (inactive); in experiment [3], -19.7% (inactive); in experiment [7] it was -1.4% (inactive); in experiment [8], 16.9% (inactive). The inhibition of aggregation in experiment [2] is -29.5% (inactive). Moreover, the nuclei count in experiment [2] came out at 63.6%; in experiment [3], 117%. Further, in experiment [4], the fluorescence slope is -0.624 (inactive). The NADPH fluorescence slope in experiment [5] was 1.1e-06 (inactive). Also, in experiment [6], the slope was 0.00623 (inactive).

`CCCCn1c(CN(C)Cc2ccccc2)nc2c1c(=O)n(C)c(=O)n2C`: in experiment [1], the cell count worked out at 227. Moreover, the inhibition was -6.1% (inactive) in experiment [1], 16.4% (inactive) in experiment [3], -18.7% (inactive) in experiment [7] and -58.3% (inactive) in experiment [8]. In addition, the inhibition of aggregation in experiment [2] was 13.2% (inactive). In addition, the figures for the nuclei count in experiment [2] and in experiment [3] were 57% and 103%, respectively. Besides, the fluorescence slope in experiment [4] was -0.605 (inactive). Also, the NADPH fluorescence slope in experiment [5] is -6.4e-05 (inactive). Further, the slope in experiment [6] was 0.00658 (inactive).

With `C=Cn1c(N2CCOCC2)nc2c1c(=O)[nH]c(=O)n2C`, in experiment [1], the cell count came out at 719. Also, the inhibition in experiment [1] is 0.9% (inactive); in experiment [3] it was 21.8% (inactive); in experiment [7], 20% (inactive); in experiment [8], 20.4% (inactive). In addition, the inhibition of aggregation in experiment [2] was -2.7% (inactive). Further, the nuclei count in experiment [2] came to 62.9%; in experiment [3], 115%. In experiment [4], the fluorescence slope was -0.412 (inactive). In experiment [5], the NADPH fluorescence slope is -2.2e-05 (inactive). Besides, the slope in experiment [6] was 0.00579 (inactive).

For `CC(C)Cc1n[nH]c(=O)[nH]1`, in experiment [1], the cell count was determined as 742. Moreover, the inhibition is -25.9% (inactive) in experiment [1], -36.3% (inactive) in experiment [3], -8.4% (inactive) in experiment [7] and 1.42% (inactive) in experiment [8]. Besides, the inhibition of aggregation in experiment [2] was -10.2% (inactive). Moreover, the nuclei count in experiment [2] amounted to 113%; in experiment [3], 120%. The fluorescence slope in experiment [4] is -0.543 (inactive). In addition, the NADPH fluorescence slope in experiment [5] is -3.9e-05 (inactive). Moreover, the slope in experiment [6] was 0.00544 (inactive).

With `N#CCCN(Cc1cccnc1)C(=O)Nc1ccc(Cl)c(Cl)c1`, in experiment [1], the cell count worked out at 398. Besides, the inhibition in experiment [1] was 3.1% (inactive); in experiment [3], -20.5% (inactive); in experiment [7] it was 15.4% (inactive); in experiment [8] it was 29.1% (inactive). Moreover, the inhibition of aggregation in experiment [2] is -31.1% (inactive). Besides, the nuclei count was 109% in experiment [2] and 99.6% in experiment [3]. Further, in experiment [4], the fluorescence slope was -0.449 (inactive). The NADPH fluorescence slope in experiment [5] is 5.4e-05 (inactive). In addition, in experiment [6], the slope is 0.0054 (inactive).

As for `O=C(O)CCC1(C(=O)O)OCCc2ccccc21` (centres undefined), the cell count in experiment [1] came out at 470. Also, the inhibition in experiment [1] was 2.9% (inactive); in experiment [3] it was -99.4% (inactive); in experiment [7] it was 8.34% (inactive); in experiment [8], 17.4% (inactive). In experiment [2], the inhibition of aggregation was -4.2% (inactive). In addition, the nuclei count was determined as 99.2% in experiment [2] and 118% in experiment [3]. Further, the fluorescence slope in experiment [4] was -0.599 (inactive). The NADPH fluorescence slope in experiment [5] is -3.7e-05 (inactive). For the same compound, in experiment [6], the slope is 0.00588 (inactive).

For the compound `CCOc1ccc2c(c1)n(CO)c(=S)n2CO`, in experiment [1], the cell count was 677. The inhibition in experiment [1] is -26.5% (inactive); in experiment [3], 15.1% (inactive); in experiment [7] it was 16.9% (inactive); in experiment [8], 19.4% (inactive). Also, the inhibition of aggregation in experiment [2] was 4.4% (inactive). Besides, the nuclei count in experiment [2] is 68.8%; in experiment [3], 105%. The fluorescence slope in experiment [4] is -0.498 (inactive). The NADPH fluorescence slope in experiment [5] was -4.8e-05 (inactive). Besides, the slope in experiment [6] was 0.00378 (inactive).

For the compound `O=C(c1ccc(Br)o1)N(Cc1ccccc1)c1ccccn1`, in experiment [1], the cell count was 386. Besides, the inhibition was -5.9% (inactive) in experiment [1], 5.4% (inactive) in experiment [3], 5.65% (inactive) in experiment [7] and -0.317% (inactive) in experiment [8]. Also, the inhibition of aggregation in experiment [2] was 13.3% (inactive). The nuclei count was found to be 102% in experiment [2] and 107% in experiment [3]. Also, the fluorescence slope in experiment [4] was -0.43 (inactive). In addition, in experiment [5], the NADPH fluorescence slope was 5.2e-05 (inactive). Besides, in experiment [6], the slope was 0.00529 (inactive).

Regarding `Cn1c(=O)c2c(-c3ccncc3)c3c(nc2n(C)c1=O)-c1ccccc1C3=O`, in experiment [1], the cell count was 637. Besides, the inhibition in experiment [1] is 0% (inactive); in experiment [3] it was -113% (inactive); in experiment [7], 14.2% (inactive); in experiment [8], 22.4% (inactive). In experiment [2], the inhibition of aggregation was -3.3% (inactive). The nuclei count in experiment [2] amounted to 98.9%; in experiment [3], 136%. Also, the fluorescence slope in experiment [4] is -0.497 (inactive). Besides, the NADPH fluorescence slope in experiment [5] is 4.5e-05 (inactive). Besides, the slope in experiment [6] was 0.00591 (inactive).

The values above are taken from PubChem BioAssay.
